Inconclusive results are not listed. Unmarked numbers belong to inactive results. Active and inactive are the calls of the source. The call rests on the fitted dose curve; in most records, active means well fitted curve in the direction sought with a large enough effect; inconclusive means small, poorly fitted or top-dose-only effect, or another doubt; inactive means no such curve, though single readings can be large; an effect the other way counts as inactive or inconclusive.

The target in assay [1] is Cellular tumor antigen p53 (Homo sapiens) (UniProt P04637). The assay is described as follows: Primary qHTS for small molecule compounds that upregulate eGFP-tagged delta133p53alpha (in N-terminal) cells. (AID 2060322). Further: nearly all actives have a fitted effect of over 75% in size. Further: potency means the concentration at half of the fitted maximal effect.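 On activation: cells pre-induced with doxycycline then dosed without doxycycline; 0% = DMSO vehicle and 100% = reference activator.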 Particulars: NCI-H358 eGFP-delta133p53alpha fluorescence, 24 h; activation: stronger effect = higher value. The procedure, abridged:
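NCI-H358 cells pre-induced 24 h with 10 ng/ml doxycycline for eGFP-delta133p53alpha, plated dox-free and exposed 24 h at 37C to titrated compounds. Fixed, Hoechst-stained; gated GFP peak intensity by laser scanning cytometry, normalized to DMSO (0%) and 57.5 uM 5-azacytidine (100%).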
For orientation: In qHTS, concentration-response curves come from the screen itself.

In assay [2] the target is Aldehyde dehydrogenase, mitochondrial (Homo sapiens) (UniProt P05091). The assay is described as follows: qHTS for Inhibitors of the Aldehyde Dehydrogenase Family (ALDH2) Primary screen (AID 2061308).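 Further: plate controls were vehicle for no effect and reference inhibitor for full effect; nearly all actives have a fitted effect of over 55% in size.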 The settings on record: ALDH2 enzyme inhibition qHTS, 1536-well; series mostly up to 56 µM.
Assay [3] deals with Retinaldehyde dehydrogenase 3 (Homo sapiens) (UniProt P47895). The assay is described as follows: qHTS for Inhibitors of the Aldehyde Dehydrogenase Family (ALDH1A3) Primary screen (AID 2061315).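 Further: plate controls were DMSO vehicle for no effect and reference inhibitor for full effect.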 Particulars: ALDH inhibition qHTS; series mostly up to 56 µM.

Chain of Cellular tumor antigen p53 (Homo sapiens) (P04637 whole entry, looked up): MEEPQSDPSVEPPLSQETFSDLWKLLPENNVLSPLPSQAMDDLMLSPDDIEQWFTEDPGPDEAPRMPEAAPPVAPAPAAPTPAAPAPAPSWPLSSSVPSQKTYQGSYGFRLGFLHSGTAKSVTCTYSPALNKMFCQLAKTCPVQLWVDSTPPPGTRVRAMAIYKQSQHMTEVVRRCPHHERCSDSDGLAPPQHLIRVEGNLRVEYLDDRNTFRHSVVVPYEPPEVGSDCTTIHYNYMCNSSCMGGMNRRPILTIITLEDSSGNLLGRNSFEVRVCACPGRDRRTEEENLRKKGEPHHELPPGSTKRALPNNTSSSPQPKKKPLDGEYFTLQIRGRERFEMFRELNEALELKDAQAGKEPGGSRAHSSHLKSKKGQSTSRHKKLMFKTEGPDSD

On to `C/C=C(\C)C(=O)OC1C2C3(C)CCC(OC4CC(OC)C(OC5OC(C)C(O)C(OC)C5O)C(C)O4)CC3CCC23OC32CCC(C(C)=O)C2(C)C1OC(=O)/C(C)=C/C` (configuration not stated), for which the activation in assay [1] was 12.5%. Also, the Potency entry in assay [2] and in assay [3] was “inactive” in each case.

Take `CCCCC1C(=O)NC(=O)N(C2CCCCC2)C1=O` (configuration not stated): the activation in assay [1] was 17%. In addition, the Potency result in assay [2] and in assay [3] was “inactive” throughout.

Turning to `C=C[C@H]1CN2CC[C@H]1C[C@@H]2[C@@H](O)c1ccnc2ccccc12`, the activation in assay [1] is 3.57%. The Potency result in assay [2] and in assay [3] was “inactive” in each case.

For the compound `CNC(=O)c1cc(C#N)cc(C)c1NC(=O)c1cc(Br)nn1-c1ncccc1Cl`, the activation in assay [1] was 18.3%. Besides, the Potency entry in assay [2] and in assay [3] was “inactive” in each case.

As for `COC(=O)C1(C)CCC(O)C2(C)c3c(O)cc(C(C)C)cc3C(O)C(OC(C)=O)C12` (configuration not stated), the activation in assay [1] was -9.16%. Besides, the Potency entry in assay [2] and in assay [3] was “inactive” throughout.

For the compound `C=CC(C)(O)CC/C=C(\C)C(=O)O[C@H]1[C@H](O)[C@@H](CO)O[C@@H](OC(=O)[C@]23CCC(C)(C)CC2C2=CCC4[C@@]5(C)CC[C@H](O[C@@H]6O[C@H](CO[C@@H]7OC[C@H](O)[C@H](O)[C@H]7O[C@@H]7OC[C@@H](O)[C@H](O)[C@H]7O)[C@@H](O)[C@H](O)[C@H]6O)C(C)(C)C5CC[C@@]4(C)[C@]2(C)CC3)[C@@H]1OC1OC(C)C(O[C@@H]2OC[C@@H](O)[C@H](O[C@@H]3OC[C@@H](O)[C@H](O)[C@H]3O)[C@H]2O)C(O)C1O` (some centres not stated), the activation in assay [1] is -6.87%. The values for the activity change, negative = inhibition in assay [2] and in assay [3] were 12% [at 11.2 µM] and 3.26% [at 11.2 µM], respectively.

Regarding `CN1C(=O)N(c2ccc(C#N)c(C(F)(F)F)c2)C(=O)[C@@]1(CO)c1ccccc1`, in assay [1], the activation is -3.67%. Moreover, the Potency entry in assay [2] and in assay [3] was “inactive” in each case.

Take `c1ccc([C@@H]2C[C@H]2NC2CCNCC2)cc1`: the activation in assay [1] was 13.8%. Besides, the Potency entry in assay [2] and in assay [3] was “inactive” throughout.

Regarding `COc1cc2c(cc1OC)[C@@]13CCN4CC5=CCO[C@H]6CC(=O)N2[C@H]1[C@H]6[C@H]5C[C@H]43`, the activation in assay [1] was -22.1%. For the same compound, the Potency entry in assay [2] and in assay [3] was “inactive” throughout.

`COC(=O)C12C(=O)C(C)(O)C(=O)C1(C)C(C)=CC1C34CCC(OC3=O)C(C)(CO)C4CCC12C` (configuration not stated): in assay [1], the activation is -16.8%. Besides, the Potency entry in assay [2] and in assay [3] was “inactive” in each case.

Consider `CCCCCn1cc(C(=O)C2C(C)(C)C2(C)C)c2ccccc21`, for which the activation in assay [1] was -0.955%. Further, the Potency entry in assay [2] and in assay [3] was “inactive” each time.

On to `N#CC(OC1OC(COC2OC(CO)C(O)C(O)C2O)C(O)C(O)C1O)c1ccccc1` (configuration not stated), for which, in assay [1], the activation is 8.4%. Besides, the Potency result in assay [2] and in assay [3] was “inactive” each time.

Regarding `CC(C)(C)NC[C@H](O)c1ccc(O)cc1Cl`, the activation in assay [1] was -6.33%. The Potency result in assay [2] and in assay [3] was “inactive” in each case.

Take `CC1CCCC(O)CC(=O)Cc2cc(O)cc(O)c2C(=O)O1` (configuration not stated): the activation in assay [1] was 7.63%. For the same compound, the Potency entry in assay [2] and in assay [3] was “inactive” in each case.

As for `C/C=C(\C)C(=O)OC1CC2C(C)(C)OC(=O)CC(OC(C)=O)C2(C)C2CC(OC(=O)C(C)C)C3(C)C(c4ccoc4)CC4OC43C12C` (configuration not stated), the activation in assay [1] was -19.8%. In addition, the Potency entry in assay [2] and in assay [3] was “inactive” in each case.

Take `COc1c(C(C)C)cc2c(c1O)[C@@]1(C(=O)O)CCCC(C)(C)C1CC2` (some centres not stated): the activation in assay [1] was -13%. For the same compound, the Potency result in assay [2] and in assay [3] was “inactive” each time.

For `CO/C1=C\C(C)=C\[C@@H](C)[C@@H](O)[C@@H](C)C/C(C)=C/C=C/[C@H](OC)[C@@H]([C@@H](C)[C@@H](O)[C@H](C)[C@@]2(O)C[C@@H](O)[C@H](C)[C@@H](C(C)C)O2)OC1=O`, the activation in assay [1] was 13%. The Potency result in assay [2] and in assay [3] was “inactive” throughout.

`COC1CC(O[C@H]2CC[C@@]3(C)C(=CCC4C3C(O)[C@@H](O)[C@]3(C)[C@@H](C(C)=O)CC[C@]43O)C2)OC(C)C1OC1CC(OC)C(OC2OC(C)C(O)C(O)C2O)C(C)O1` (some centres not stated): the activation in assay [1] was -14.5%. In addition, the Potency entry in assay [2] and in assay [3] was “inactive” each time.

`C=C(C)[C@@]12O[C@@H]1[C@@]1(C)C(=C[C@H]2O)CC[C@@H](O)[C@@H]1C`: the activation in assay [1] was 8.4%. Besides, the Potency entry in assay [2] and in assay [3] was “inactive” in each case.

With `C[C@@H]1O[C@@H](O[C@H]2CC[C@@]3(C)C(CC[C@@H]4C3CC[C@]3(C)[C@@H](C5=CC(=O)OC5)CC[C@]43O)C2)[C@H](O)[C@H](O)[C@H]1O` (some centres not stated), the Potency in assay [1] was 1650 nM (active). The Potency result in assay [2] and in assay [3] was “inactive” throughout.

With `CN1[C@H]2C[C@H](OC(=O)[C@H](CO)c3ccccc3)C[C@@H]1[C@@H](O)C2`, the activation in assay [1] is 1.67%. The Potency entry in assay [2] and in assay [3] was “inactive” each time.

On to `CCCCCCC1C(=O)O[C@H](C)[C@H](NC(=O)c2cccc(NC=O)c2O)C(=O)O[C@@H](C)[C@@H]1OC(=O)CC(C)C` (some centres not stated), for which the activation in assay [1] was -5.67%. The Potency result in assay [2] and in assay [3] was “inactive” each time.

With `CC(=O)OC[C@]12C[C@H](OC(=O)CC(C)C)C(C)=C[C@H]1O[C@@H]1[C@H](O)[C@@H](OC(C)=O)[C@@]2(C)[C@@]12CO2`, the Potency in assay [1] is 82.8 nM (active). For the same compound, the Potency entry in assay [2] and in assay [3] was “inactive” throughout.

For `CC1=CC(=O)[C@@H](O)[C@]2(C)C3[C@@H](O)[C@@H]4OC(=O)[C@@H]([C@H]4C)[C@]3(C)C(=O)C[C@@H]12` (some centres not stated), the Potency in assay [1] is 16600 nM (active). Moreover, the Potency result in assay [2] and in assay [3] was “inactive” throughout.
